PubChem BioAssay (NCATS)
Results filed as inconclusive are left out. Active and inactive are the calls of the source. The call rests on the fitted dose curve; in most records, active means well fitted curve in the direction sought with a large enough effect; inconclusive means small, poorly fitted or top-dose-only effect, or another doubt; inactive means no such curve, though single readings can be large; an effect the other way counts as inactive or inconclusive.

Tests used:
[1] = target: Dual specificity protein kinase CLK4 (Homo sapiens) (UniProt Q9HAZ1); test: qHTS Assay for Inhibitors of CDC-like Kinase 4 (ADP-Glo Assay) (AID 1771); further: nearly all actives have a fitted effect of over 70% in size
Outline: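 Kinase reaction: Clk4 at 25 nM, RS repeat peptide substrate at 100 uM, ATP at 1 uM, 1 hr, room temperature. Product ADP detected as luciferase signal via ADP-Glo.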

[2] = target: Cytochrome P450 2D6 (Homo sapiens) (UniProt P10635); test: qHTS Assay for Inhibitors and Substrates of Cytochrome P450 2D6 (AID 891); further: nearly all actives have a fitted effect of over 60% in size
Outline: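 Human CYP2D6 (5 nM) with 30 uM Luciferin-ME EGE (at Km) in 100 mM KPO4, compound preincubated 10 min, then NADPH regeneration system for 60 min at room temperature. Luciferin read by luminescence; normalized to 1.43 uM quinidine.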
Potency means the concentration at half of the fitted maximal effect.

Sequence of Cytochrome P450 2D6 (Homo sapiens) (P10635 whole entry, looked up): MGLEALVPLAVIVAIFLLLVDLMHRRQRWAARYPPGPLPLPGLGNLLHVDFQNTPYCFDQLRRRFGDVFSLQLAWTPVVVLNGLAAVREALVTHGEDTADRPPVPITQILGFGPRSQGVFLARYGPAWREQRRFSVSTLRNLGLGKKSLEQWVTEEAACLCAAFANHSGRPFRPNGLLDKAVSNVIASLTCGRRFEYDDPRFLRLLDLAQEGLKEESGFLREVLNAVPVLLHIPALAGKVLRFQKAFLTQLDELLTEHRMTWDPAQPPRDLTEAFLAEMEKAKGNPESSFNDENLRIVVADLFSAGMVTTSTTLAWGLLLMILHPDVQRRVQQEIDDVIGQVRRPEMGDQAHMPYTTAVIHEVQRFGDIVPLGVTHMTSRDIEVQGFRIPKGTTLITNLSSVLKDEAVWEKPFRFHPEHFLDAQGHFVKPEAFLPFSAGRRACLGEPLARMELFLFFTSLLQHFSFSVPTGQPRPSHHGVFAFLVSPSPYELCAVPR
Sequence of Dual specificity protein kinase CLK4 (Homo sapiens) (Q9HAZ1 whole entry, looked up): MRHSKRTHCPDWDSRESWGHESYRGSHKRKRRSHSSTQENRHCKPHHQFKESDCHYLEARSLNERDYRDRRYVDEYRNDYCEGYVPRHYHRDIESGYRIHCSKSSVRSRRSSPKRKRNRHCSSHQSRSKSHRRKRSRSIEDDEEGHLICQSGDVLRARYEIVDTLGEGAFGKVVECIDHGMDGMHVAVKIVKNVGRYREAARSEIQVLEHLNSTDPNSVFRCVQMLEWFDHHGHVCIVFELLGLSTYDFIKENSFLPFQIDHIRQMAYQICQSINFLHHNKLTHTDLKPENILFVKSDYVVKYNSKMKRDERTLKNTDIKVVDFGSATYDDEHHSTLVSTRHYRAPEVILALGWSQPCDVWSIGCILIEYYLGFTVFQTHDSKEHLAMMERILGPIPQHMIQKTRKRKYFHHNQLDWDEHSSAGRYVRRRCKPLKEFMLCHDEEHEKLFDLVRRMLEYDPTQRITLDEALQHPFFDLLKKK

Structure (SMILES) | Potency [1] | Potency [2]
CN(C)c1ccc(-c2ccc3ncnc(N(C)C)c3c2)cc1 | 8.91 µM (active) | –
Fc1ccc(Nc2ccnc(-c3ccoc3)n2)cc1 | inactive | –
CN(C)Cc1ccccc1-c1cc(N(C)Cc2ccco2)ncn1 | – | 7.94 µM (active)
CN(C)C(=O)c1ccc(-c2cc(NCc3cccnc3)ncn2)cc1 | 14.1 µM (active) | –
COc1ccccc1CNc1cc(-c2c(C)noc2C)ncn1 | 17.8 µM (active) | –
Cc1nc2cnc(Nc3ccccc3)nc2n(C2CC2)c1=O | 6.31 µM (active) | –
Cc1noc(C)c1-c1ccc2ncnc(NC3CCNCC3)c2c1 | 25.1 µM (active) | –
Cc1cnc(CNc2cc(-c3cccc(NS(C)(=O)=O)c3)ncn2)cn1 | 15.8 µM (active) | –
CN(C)C(=O)c1ccc(-c2cc(Nc3ccccc3)ncn2)cc1 | 14.1 µM (active) | –
CN(C)Cc1ccccc1-c1nc(N(C)C)c2ccccc2n1 | – | 2.51 µM (active)
CNc1ccnc(-c2ccccc2CN(C)C)n1 | – | 0.0398 µM (active)
CCNc1ncc2nc(C)c(=O)n(-c3ccc(OC)cc3)c2n1 | – | inactive
CC(=O)NCCNc1nc(-c2ccccc2C(F)(F)F)nc2ccccc12 | – | 3.98 µM (active)
CN(C)Cc1ccccc1-c1cc(NC2CC2)ncn1 | – | 0.0398 µM (active)
COc1cccc(-c2nccc(-n3ccnc3)n2)c1 | – | 7.94 µM (active)
Cc1cccc(CNc2ccnc(-c3cccnc3)n2)c1 | – | 0.631 µM (active)
Clc1ccccc1-c1nccc(-n2ccnc2)n1 | – | 7.94 µM (active)
c1cncc(CNc2nc(-c3ccoc3)nc3ccccc23)c1 | – | 5.01 µM (active)
CN(C)Cc1ccccc1-c1nc(N2CCOCC2)c2ccccc2n1 | – | 7.94 µM (active)
CN(C)c1ccc(-c2cc(-n3ccnc3)ncn2)cc1 | – | 7.94 µM (active)
